Most compounds without a hit are left out; they make up all but 6.9% or so of the library.
Mdm2 MdmX PPI = disrupts the human Mdm2-MdmX interaction; 330,000 compounds, 3% hits; SaOS-2 split-luciferase Mdm2/MdmX complementation, luminescence; AID 485346; inhibition, % at 8 µM; O15151+Q00987;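 active = inhibition of at least 50% at 8 µM in the primary screen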
Target sequence (O15151 whole entry, looked up): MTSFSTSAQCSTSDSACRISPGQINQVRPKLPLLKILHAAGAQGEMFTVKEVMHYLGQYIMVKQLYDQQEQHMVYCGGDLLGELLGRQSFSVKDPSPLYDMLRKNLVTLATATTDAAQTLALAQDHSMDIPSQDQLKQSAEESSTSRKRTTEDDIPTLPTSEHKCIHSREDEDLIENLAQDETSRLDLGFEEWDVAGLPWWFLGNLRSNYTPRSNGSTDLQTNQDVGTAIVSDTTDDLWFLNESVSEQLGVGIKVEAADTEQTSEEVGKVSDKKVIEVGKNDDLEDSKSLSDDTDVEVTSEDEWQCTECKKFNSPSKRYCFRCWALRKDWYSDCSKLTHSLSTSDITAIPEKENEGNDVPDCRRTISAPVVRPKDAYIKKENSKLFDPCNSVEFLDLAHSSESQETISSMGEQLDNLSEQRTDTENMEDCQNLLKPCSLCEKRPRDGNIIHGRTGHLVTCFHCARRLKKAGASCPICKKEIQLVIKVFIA
Target sequence (Q00987 whole entry, looked up): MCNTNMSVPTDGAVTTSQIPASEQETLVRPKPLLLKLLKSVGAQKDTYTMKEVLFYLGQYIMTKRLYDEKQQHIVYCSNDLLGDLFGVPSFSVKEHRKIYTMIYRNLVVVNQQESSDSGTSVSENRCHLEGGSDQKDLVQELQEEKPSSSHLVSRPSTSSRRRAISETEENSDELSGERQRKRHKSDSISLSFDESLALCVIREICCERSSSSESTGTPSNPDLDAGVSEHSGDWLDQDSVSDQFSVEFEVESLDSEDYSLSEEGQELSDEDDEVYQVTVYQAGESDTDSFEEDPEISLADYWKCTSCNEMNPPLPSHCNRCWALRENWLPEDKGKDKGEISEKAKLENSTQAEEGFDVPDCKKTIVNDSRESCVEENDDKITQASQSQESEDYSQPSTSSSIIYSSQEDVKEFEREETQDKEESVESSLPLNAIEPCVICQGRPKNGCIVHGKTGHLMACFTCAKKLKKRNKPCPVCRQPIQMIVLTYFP
SKKanGAS inh = SKKanGAS growth inhibition; 300,000 compounds, 1.3% hits; S. pyogenes SKKanGAS, kanamycin growth, BacTiter-Glo, 6 h; inhibition, % at 7.5 µM;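 active = mean replicate score, as percent of positive control median, at least 50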;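 note: strain carries kanamycin resistance gene driven by streptokinase promoter and grows in 40 µg/ml kanamycin; loss of luminescence reflects streptokinase promoter inhibition or plain growth inhibition; 0% = median of DMSO wells and 100% = positive control at its reference dose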
CSC inhib = cancer stem cell inhibition | cancer stem cell-like cells viability, luminescence | 300,000 compounds, 1.1% hits | inhibition, % at 7.5 µM; in the data active = inhibition above about 75%; tested in HMLE shEcad cells
GRIN3A LBD mod = NR3A (human) ligand-binding domain modulation; NR3A LBD differential scanning fluorimetry, Tm shift; 0% = protein alone, 100% = glycine-bound protein; Tm shift relative to glycine control, % at 25 µM; 340,000 compounds, 2.5% hits; AID 1259313;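 active = melting temperature shift of at least 10% of the positive control shift, at one fixed dose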
Beta cell apopt = beta cell apoptosis inhibition. protection from apoptosis, % (concentration not given with the values). INS-1E cytokine-induced death, ATP luminescence, 48 h; percent of positive-control rescue, neutral wells zero. AID 435005. 300,000 compounds, 0.8% hits;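 active = Every replicate reaches about 75%, or at least half do and their mean reaches it too, limit read from the data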;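 note: 0% = cytokine-treated negative control wells and 100% = positive control rescue; higher means more ATP so stronger rescue from cytokine killing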
MPTP block = blocks calcium-induced mitochondrial swelling; isolated mouse mitochondria, Ca2+ swelling absorbance, 30 min; 360,000 compounds, 1.4% hits; inhibition, % at 10 µM;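 active = inhibition of 50% or more, scaled per plate between neutral and stimulator controls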;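 note: 0% = DMSO wells given calcium and 100% = 1 mM EGTA wells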
Mdm2-MdmX conf = human Mdm2/MdmX binding inhibition, confirmed | shares compounds with Mdm2 MdmX PPI | luminescent assay | inhibition, % at 8 µM | 10,000 compounds, 55% hits | AID 489028; in the data active = inhibition above about 40%
FLuc counter = counter-screen for Mdm2/MdmX inhibitors: full-length luciferase; AID 504607; shares compounds with Mdm2 MdmX PPI; SaOS-2 full-length luciferase counterscreen, luminescence; 6,200 compounds, 77% hits; inhibition, % at 8 µM;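 active = mean inhibition at 8 µM reaching about 37%, which flags the compound as non-specific, limit read from the data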;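 note: p53-null SaOS-2 cells with luciferase driven by a doxycycline-inducible promoter; compound on cells about two nights before reading with doxycycline added after day one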
Starred values were filed as active, the others as inactive; . = no result shown; + = active, no number.

SMILES	Mdm2 MdmX PPI	SKKanGAS inh	CSC inhib	GRIN3A LBD mod	Beta cell apopt	MPTP block	Mdm2-MdmX conf	FLuc counter
COc1ccc(C(C)=O)cc1Cn1c(C)c(C(=O)NCc2cccc(C)c2)sc1=O	.	.	.	.	.	-1.2	.	.
COc1cccc2c1C(=O)c1c(O)c3c(c(O)c1C2=O)C[C@@](O)(C(=O)CO)C[C@@H]3O[C@H]1C[C@H](N)[C@H](O)[C@H](C)O1	99.0*	107.2*	42.5	0.0	32.4	6.2	99.2*	-0.2
N/C(CCS(=O)(=O)c1ccc(Cl)cc1)=N\OC(=O)c1ccccc1C(F)(F)F	94.4*	-4.1	10.2	2.0	.	0.5	93.4*	22.7
CN(C)S(=O)(=O)c1cccc(-c2nn(-c3ccccc3)cc2/C=C(\C#N)c2nc3ccccc3[nH]2)c1	14.0	35.0	-10.2	-1.0	1.6	8.1	.	.
COc1cccc(N2CCN(Cc3nc(N)nc(Nc4ccccc4)n3)CC2)c1	-14.4	34.0	-9.2	0.8	-5.1	-1.5	.	.
CC(=O)Nc1ccc(NC2=Nc3ccccc3N3C2=Nc2c(c(C)nn2-c2ccccc2)C3c2ccccc2)cc1 (stereo not given)	84.1*	15.7	-0.5	8.0	57.8	2.3	89.7*	32.1
COc1ccc([C@H]2CC(=O)C=C(c3ccc(OC)cc3OC)C2)cc1	51.1*	.	71.0	-2.7	6.6	0.2	33.6	98.3*
CC1CC(C)CN(CCCNC(=O)C2CCN(c3ncnc4c3sc3cccc(F)c34)CC2)C1 (stereo not given)	55.8*	1.3	-13.8	.	5.3	.	34.1	64.1*
CC1=CC(C)[C@H](/C=N/n2c(=O)[nH]c3c([nH]c4ccc(Br)cc43)c2=O)C(C)C1 (stereo not given in full)	97.7*	7.6	+	-1.2	61.3	12.1	18.4	.
O=C(CN1CCc2ccccc2C1)NCC(=O)Nc1ccc(F)cc1	23.6	-3.7	-7.4	0.1	-5.9	0.7	.	.
C=C(C(=O)c1ccccc1)C(C(=C)C(=O)c1ccccc1)c1ccc(OC)cc1	97.7*	4.6	59.0	2.0	110.8*	3.0	98.7*	50.4*
O=C(COC(=O)Cn1nnc(-c2ccccc2)n1)Nc1cc(F)ccc1F	3.0	.	-9.7	1.6	-1.5	0.1	.	.
COc1cc(/C=N/NC(=O)c2sc3nc(C)cc(C)c3c2N)ccc1O	72.7*	3.7	15.3	-7.1	24.6	2.0	51.7*	64.1*
C=CCNC(=S)N/N=C(\C)c1ccccn1	91.4*	81.1*	113.6*	-0.8	93.4*	-1.3	63.8*	31.6
C=CCC1(/C=N/O)CCOC(C)(C)C1 (stereo not given)	21.1	-3.9	-7.1	1.1	.	-0.4	.	.
C#CCOCCOCCOCCNc1nc(N2CCN(C(=O)[C@H](CCCCN)n3cc([C@@H](N)C(C)CC)nn3)CC2)nc(N2CCN(C(=O)[C@H](CCCCN)n3cc([C@@H](N)CO)nn3)CC2)n1 (stereo not given in full)	-13.2	10.0	4.3	.	-8.7	.	.	.
CCn1ncc(Cl)c1C(=O)Nc1ccc2c(c1)CCC2	32.0	2.1	-3.2	.	.	0.5	.	.
CCc1ccc(-c2cc(C)no2)cc1S(=O)(=O)N1CCN(c2ccccn2)CC1	28.5	5.8	15.5	-2.6	1.6	-0.2	.	.
CCOc1ccc(-c2cc(C(=O)NCCCn3ccnc3)c3ccccc3n2)cc1	8.3	16.0	-0.4	-0.1	7.6	-2.0	.	.
Cc1ccc(C(C(=O)NCc2ccco2)N(C(=O)CNC(=O)c2cccs2)c2c(C)cccc2C)cc1 (stereo not given)	52.1*	9.7	3.5	-19.2	35.7	3.1	53.1*	64.6*
CCN1C(=O)CSC1=Nc1cccc(C(=O)O)c1	22.5	-1.1	-13.2	0.7	-2.0	-0.8	.	.
O=C(NC1CCCCC1)C(c1ccccc1)N(Cc1cccnc1)C(=O)c1csnn1 (stereo not given)	17.2	-0.6	-11.4	-2.2	-15.3	-0.4	.	.
COc1ccc(NC(=O)Cc2c(C)n(C(=O)c3ccc(Cl)cc3)c3ccc(OC)cc23)cc1	-31.0	2.0	12.6	-19.2	-3.2	16.5	.	.
Nc1ccc(N2CCCCC2)cc1N1CCCCC1	80.4*	24.3	26.1	-5.6	113.2*	-4.3	19.9	.
CCCn1ncc(CN2CCC(CO)(CC3CCCCO3)CC2)c1C (stereo not given)	-4.0	2.9	-2.6	-2.5	-6.3	-1.0	.	.
SMILES	Mdm2 MdmX PPI	SKKanGAS inh	CSC inhib	GRIN3A LBD mod	Beta cell apopt	MPTP block	Mdm2-MdmX conf	FLuc counter
NCC12CC3CC(C1)CC(c1ccc(Br)cc1)(C3)C2	71.9*	9.1	22.2	1.8	7.1	1.2	31.2	.
Cc1ccccc1CS(=O)(=O)CCC(=O)NCCCN1CCN(c2ccccc2F)CC1	4.7	1.0	4.1	0.3	-5.3	0.4	.	.
CCCc1sc(N/N=C/c2ccccn2)nc1-c1ccc(F)cc1	69.3*	95.9*	93.4*	-9.1	90.9*	2.1	35.5	45.1*
Nc1c(C(=O)CSc2ncccn2)c(=O)[nH]c(=O)n1C1CC1	-5.3	.	.	1.1	-8.0	-1.5	.	.
CC(=NNC(=S)Nc1ccccc1)c1ccccn1	.	.	.	.	.	1.0	.	.
CC(C)(C)c1nc2scc(-c3ccc(Cl)cc3)c2c(=O)o1	-15.7	18.5	4.6	-0.1	-2.0	-0.7	.	.
CCOc1ccccc1N1C(=O)CN(Cc2ccc(OC)c(OC)c2)C1=S	2.1	0.4	-7.1	-0.5	-0.7	-0.3	.	.
COc1cc(NC(=O)CSc2nc3[nH]c(=O)cc(O)c3s2)cc(OC)c1OC	-0.2	.	-5.6	-3.7	0.6	-0.8	.	.
O=C(CN1C(=O)/C(=C\c2cccc(Cl)c2)Oc2ccccc21)N1CCN(c2ccccn2)CC1	64.6*	1.0	20.1	.	0.3	.	12.8	.
COc1cccc(-n2nnnc2SCC(=O)Nc2ccc3c(c2)OCCO3)c1	79.2*	4.1	7.4	0.7	-2.5	0.3	27.6	.
CS(=O)(=O)c1ccc(C(=O)OCC(=O)NC(=O)C2COc3ccccc3O2)cc1[N+](=O)[O-] (stereo not given)	51.1*	.	10.6	-1.9	-42.5	-0.4	25.9	.
c1ccc(C(c2ccccc2)N2CCN(c3nc4ccccc4n4cnnc34)CC2)cc1	67.9*	10.1	31.7	-5.2	108.1*	.	18.2	.
C[C@]12c3[nH]c4cc(-c5ccco5)ccc4c3CCN1C(=O)[C@@H](CC(=O)NCC13CC4CC(CC(C4)C1)C3)C[C@@H]2C(=O)N1CCCCC1	77.6*	.	.	0.3	.	-1.6	12.1	.
Oc1c(CNc2ccccc2)cc(COCc2ccccc2)c2cccnc12	70.5*	.	.	-5.7	.	0.0	44.8*	79.0*
CCOc1ccc(-c2cc(C(=O)NCCCn3ccnc3)c3cc(Br)ccc3n2)cc1	100.4*	7.3	11.1	-13.9	108.2*	-0.7	22.9	.
O=C(Nc1nc(-c2ccccn2)cs1)c1ccc(F)c(S(=O)(=O)N2CCOCC2)c1	75.6*	.	.	-2.5	89.1*	-2.6	86.2*	25.6
Cc1ccc(NC(=O)COC(=O)[C@@H]2CC(O)CN2S(=O)(=O)c2ccc3c(c2)OCCO3)cc1 (stereo not given in full)	25.5	.	1.1	-2.2	0.7	2.2	.	.

Source: PubChem BioAssay (several laboratories)
